From article PMC5998130

Target: Smad nuclear-interacting protein 1 (UniProt Q8TAD8)
Assay: mass-spectrometry hit list; affinity purification or IP with mass spectrometry

DNA-directed RNA polymerase II subunit RPB1, P24928
listed as a hit: yes
